Our source for the inhibition values is PubChem BioAssay AID651957 (The Scripps Research Institute Molecular Screening Center, 2012).

SMILES strings stand for the structures. Screen size: about 370,000 compounds; about 620 (0.17%) were called active. Many of the other results were omitted from the sample, so actives are more common in it than they were. Values without a mark were called inactive.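 Rule for the calls: active = inhibition above the mean inhibition of all tested compounds plus 3 SD, set per campaign (cut at about 52% in these data); inactive = the rest.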

The target in the assay is Nuclear receptor coactivator 2 (Homo sapiens) (UniProt Q15596). The experiment in a line: inhibition of GAL4-SRC2 driven luciferase reporter, primary screen, SRC2 inhibitor project, cell-based, luminescence (AID 651957).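 Note: 0% = DMSO treated cells and 100% = cells given Gossypol at 36 µM.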 The conditions noted are these: HEK293 GAL4-SRC2 luciferase reporter, at 9 µM, hits give high values.
Nuclear receptor coactivator 2 (Homo sapiens), sequence (Q15596 whole entry, looked up, the tested form may be a part): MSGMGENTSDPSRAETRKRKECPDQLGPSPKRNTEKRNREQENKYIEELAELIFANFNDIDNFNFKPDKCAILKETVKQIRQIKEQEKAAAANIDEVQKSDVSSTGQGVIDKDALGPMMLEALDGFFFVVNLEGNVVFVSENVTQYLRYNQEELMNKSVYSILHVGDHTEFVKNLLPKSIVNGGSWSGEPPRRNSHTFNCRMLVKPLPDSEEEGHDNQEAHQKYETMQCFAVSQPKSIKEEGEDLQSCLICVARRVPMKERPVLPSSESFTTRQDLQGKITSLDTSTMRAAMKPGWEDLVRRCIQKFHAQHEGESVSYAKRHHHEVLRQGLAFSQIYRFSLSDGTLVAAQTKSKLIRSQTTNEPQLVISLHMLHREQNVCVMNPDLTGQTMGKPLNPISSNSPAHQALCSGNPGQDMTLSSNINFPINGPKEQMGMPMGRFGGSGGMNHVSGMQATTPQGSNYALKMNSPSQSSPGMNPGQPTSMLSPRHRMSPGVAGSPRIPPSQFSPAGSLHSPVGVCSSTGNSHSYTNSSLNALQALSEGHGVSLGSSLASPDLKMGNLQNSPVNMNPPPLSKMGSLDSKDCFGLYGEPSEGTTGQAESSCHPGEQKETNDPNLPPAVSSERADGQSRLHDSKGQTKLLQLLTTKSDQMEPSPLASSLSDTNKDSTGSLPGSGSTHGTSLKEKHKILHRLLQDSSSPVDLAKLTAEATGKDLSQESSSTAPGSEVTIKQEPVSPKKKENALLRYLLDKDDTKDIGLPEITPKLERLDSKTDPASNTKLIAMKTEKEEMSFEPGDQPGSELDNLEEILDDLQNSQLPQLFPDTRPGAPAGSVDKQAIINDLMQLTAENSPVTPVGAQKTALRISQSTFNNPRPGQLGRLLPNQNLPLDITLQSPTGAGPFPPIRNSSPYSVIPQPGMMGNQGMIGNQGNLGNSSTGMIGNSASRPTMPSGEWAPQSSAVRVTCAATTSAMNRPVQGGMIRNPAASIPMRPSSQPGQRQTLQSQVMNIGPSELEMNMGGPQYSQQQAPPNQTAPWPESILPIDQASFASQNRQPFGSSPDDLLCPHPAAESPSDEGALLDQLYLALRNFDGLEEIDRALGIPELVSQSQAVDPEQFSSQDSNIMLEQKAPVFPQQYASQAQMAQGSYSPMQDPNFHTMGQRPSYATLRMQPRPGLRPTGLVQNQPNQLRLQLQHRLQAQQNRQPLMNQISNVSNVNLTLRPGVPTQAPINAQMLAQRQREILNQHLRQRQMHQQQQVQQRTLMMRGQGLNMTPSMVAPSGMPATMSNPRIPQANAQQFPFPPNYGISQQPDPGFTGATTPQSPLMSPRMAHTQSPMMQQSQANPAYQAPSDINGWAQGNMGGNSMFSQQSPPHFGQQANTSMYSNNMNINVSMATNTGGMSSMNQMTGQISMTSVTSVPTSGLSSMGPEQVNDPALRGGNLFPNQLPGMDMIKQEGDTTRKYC
As for `C=CC1C(OC2OC(CO)C(O)C(O)C2O)OC=C(C(=O)OC)C1CC1CC(=O)CC(CC(=O)CCc2ccc(O)cc2)O1` (stereo not given), the inhibition is -3.45%.

In the case of `O=C1CC[C@@H](COc2ccc3[nH]cc(-c4ccccc4)c3c2-c2ccccc2)N1`, the inhibition was 4.07%.

Regarding `Cc1nc(-c2ccccc2)cn2c1nc1ccccc12`, the inhibition is 7.57%.

For the compound `COc1ccc(Nc2ncnc3ccc(Br)cc23)c(OC)c1`, the inhibition was 86.6% (active).

For the compound `CCNC(=S)N1CCC(c2nc3cc(C)c(C)cc3[nH]2)CC1`, the inhibition was -32.6%.

On to `CC(=O)C1=C(C)N(Cc2ccccc2)C(=S)NC1c1cccc(Br)c1` (stereo not given), for which the inhibition is -0.56%.

On to `COc1ccc2c(c1)CCC/C2=N\OC(=O)c1ccccc1F`, for which the inhibition is 4.64%.

For the compound `Cc1ccc(CS(=O)(=O)CCC(=O)NC2CC2)cc1`, the inhibition is -50%.

For the compound `Cc1cccc(NC(=O)c2cc3c(C)nn(-c4ccccc4)c3s2)c1`, the inhibition is 0.27%.

As to `CCCCCCCCN1C(=O)[C@@H](CC(=O)NCCCC)C[C@@]2(C(=O)OC)C1=C[C@H](C(C)(C)C)O[C@@H]2C`, the inhibition was -9.63%.

On to `CC(C)N1CCCCC(NC(=O)c2ccc3ccccc3c2)C1=O` (stereo not given), for which the inhibition was -10%.

For `C[C@H]1CCC/C=C/C(=O)c2c(O)cc(O)cc2CC(=O)O1`, the inhibition was 64.6% (active).

In the case of `O=C(Nc1ccccc1)N1CCN(Cc2nc3ccccc3c(=O)[nH]2)CC1`, the inhibition is -10.6%.

As to `Cc1cc(Nc2ccccc2)n(C(=O)c2ccc(N)cc2)n1`, the inhibition is 62% (active).

On to `CC(C)CNc1cccc2c1S(=O)(=O)N(Cc1cn(Cc3ccccc3C(F)(F)F)nn1)Cc1ccccc1O2`, for which the inhibition is 2.85%.

As to `O=C(O)C1C2C=CC(C2)C1C(=O)N1CCN(CCO)CC1` (stereo not given), the inhibition was -0.51%.

On to `CCCCOCCCNC(=O)C[C@H]1C[C@@]2(C(=O)OC)C(=C[C@H](COCc3ccccc3)O[C@@H]2C)N(Cc2cccc3ccccc23)C1=O`, for which the inhibition is 6.59%.

Turning to `Clc1ccc(Cl)c(Oc2ccc(Oc3nc(Cl)ccc3Cl)cc2)n1`, the inhibition is -10%.

Regarding `Cc1cc(C(=O)COC(=O)CNC(=O)c2ccc(F)cc2)c(C)n1Cc1ccco1`, the inhibition was -4.87%.

As for `COc1ccccc1CNC(=O)C1CCN(S(=O)(=O)c2ccc3c(c2)OCCO3)CC1`, the inhibition is -1.43%.

With `O=C(Nc1ccc(N2CCCCC2)cc1)c1cc(S(=O)(=O)N2CCOCC2)ccc1F`, the inhibition is 10.1%.

Regarding `CCOc1ccc(S(=O)(=O)NCCCn2ccnc2)cc1NC(C)=O`, the inhibition was 12.2%.

For `N#CCC[C@H]1CC[C@]2(CCCN(Cc3ccc(Cl)cc3)C2)O1`, the inhibition is 7.54%.

With `O=S1(=O)c2ccc(Br)cc2OC[C@@H](Cc2ccccc2)N1Cc1cn(Cc2ccco2)nn1`, the inhibition was -13.6%.

Take `O=C(CSc1nnc(-c2ccccn2)n1-c1ccccc1)Nc1ccc2cn[nH]c2c1`: the inhibition is -5.6%.

For `C=CCN1C(=O)[C@H](CC(=O)NCCCN2CCCC2=O)[C@@]2(C(=O)OCC)CCCC=C12`, the inhibition was -13.7%.

Take `Cn1c(Nc2ccccc2)cc(=O)n(C)c1=O`: the inhibition is -0.54%.

As to `NNC(=O)C1CC(O)CN1S(=O)(=O)c1ccc(Cl)cc1` (stereo not given), the inhibition was 23.4%.

Turning to `COc1cc(SC)ccc1C(=O)Nc1nc(C)cs1`, the inhibition was 73.4% (active).

For the compound `CCOC(=O)c1sc(N)c(C#N)c1COC(=O)C1=COCCO1`, the inhibition is 7.27%.

`C[C@@H]1ON(C)[C@H]2C[C@H]3c4[nH]c5cccc(-c6ccc7c(c6)OCO7)c5c4CCN3C[C@@H]12`: the inhibition is -21%.

Turning to `CCOC(=O)N1CCN(C(=O)C[C@H]2C[C@@]3(C(=O)OC)C(=C[C@H](C(C)(C)C)O[C@@H]3C)N(Cc3ccc(Cl)cc3Cl)C2=O)CC1`, the inhibition was 23.9%.

`COc1ccc(/C=C2/SC(=O)N(CCCCCC(=O)Nc3ccccc3C(=O)O)C2=S)cc1`: the inhibition was 58.3% (active).

Regarding `C=CCN1[C@@H](Cc2ccccc2)COc2cccc(N3CCSCC3)c2S1(=O)=O`, the inhibition was 10.1%.

As to `COC(=O)c1ccc(CN2C(=O)[C@]3(OCCC=C[C@H]3C)c3c(Br)cccc32)cc1`, the inhibition was 4.53%.

For `CCOC(=O)C1=C(c2ccc(OC)cc2)C(=O)c2ccccc2C1=O`, the inhibition was 73.8% (active).

With `CS(=O)(=O)N1CCN=C1SCc1ccc(F)cc1`, the inhibition is -10.1%.

Consider `Cc1cccc(CS(=O)(=O)c2ncc(Cl)c(C(=O)Nc3ccc(F)cc3)n2)c1`, for which the inhibition is 62.1% (active).

For the compound `CC(=O)Nc1ccc(S(=O)(=O)Nc2ccc(N3CCCCC3)cc2)cc1`, the inhibition is 63.2% (active).

Regarding `C/C=C/c1ccc(OCC(O)CN2CCCCCCC2)c(OC)c1` (stereo not given), the inhibition was 11.7%.

As for `CC(C)(C)c1ccc(Oc2ccc(N)cc2)cc1`, the inhibition was 92% (active).

Take `CCCC(=O)N1CCC1(C)C(=O)NCc1ccc(SC)cc1` (stereo not given): the inhibition is -38.9%.

Regarding `CC1(C)CC(N2CCN(C(c3ccccc3)c3ccccc3)CC2)=CC(=[N+]2CCCCC2)C1`, the inhibition is 24.5%.

Consider `COC(=O)[C@]12C[C@H](CC(=O)NCc3ccccc3)C(=O)N(CCC3=CCCCC3)C1=C[C@H](C(C)(C)C)O[C@@H]2C`, for which the inhibition was 28.1%.

With `CC1CCC(N2CC(=O)N(Cc3ccc4c(c3)OCO4)C(c3ccc(F)cc3)C2=O)CC1` (stereo not given), the inhibition is 3.66%.

Consider `CCOc1ccc(NC(=S)NC(=O)/C=C/c2ccc(OC)cc2)c([N+](=O)[O-])c1`, for which the inhibition is 95.6% (active).

On to `COc1ccc(N2CCN(CCNS(=O)(=O)c3ccc([N+](=O)[O-])cc3)CC2)cc1`, for which the inhibition was 9.36%.

For the compound `CC(C)Cc1nc(Nc2ccc(S(=O)(=O)N3CCCC3)cc2)c2nnn(Cc3ccccc3)c2n1`, the inhibition was -14.5%.

On to `Cc1sc2ncn(CC(=O)NCCCC(=O)NCc3ccc(F)cc3)c(=O)c2c1C`, for which the inhibition is -10.8%.

Take `Nc1[nH]c(/C=C2/CCCCC2n2[nH]c(=O)n(-c3ccccc3)c2=O)c(Cc2ccccc2)[n+]1Cc1ccccc1` (stereo not given): the inhibition was 12.9%.

As to `C=CCNC(=O)c1sc(SC)cc1-c1ccc(Cl)cc1`, the inhibition was 3.88%.

Regarding `COc1cccc(NC(=O)N(C)C[C@@H]2OCc3cn(nn3)CCCC(=O)N([C@@H](C)CO)C[C@H]2C)c1`, the inhibition was -2.21%.

Regarding `COC[C@@H]1CCCN1c1ccc2c(c1)O[C@H](C)CCN(C1CC1)S2(=O)=O`, the inhibition was 14.3%.

Regarding `Cc1noc(C)c1NC(=O)Nc1ccc2c(c1)C(=O)N([C@H](C)CO)C[C@H](C)[C@H](CN(C)Cc1ccncc1)OCCCC[C@@H](C)O2`, the inhibition was 5.48%.

Regarding `O=C(NCCC1=CCCCC1)C1CCN(S(=O)(=O)c2ccc(Cl)s2)CC1`, the inhibition was -18.3%.

For `CC1CCC2(CC1)NC(=O)N(CC(=O)NCc1ccco1)C2=O` (stereo not given), the inhibition was -29.4%.

As to `COc1ccc(C2=CN(Cc3ccccc3)C(c3ccc(OC)cc3)CC2=O)cc1` (stereo not given), the inhibition is 12.8%.

In the case of `COc1ccc(C(=O)Nc2ccccc2C(=O)N/N=C/c2ccc(O)c(OC)c2)cc1`, the inhibition is 55% (active).

As for `CCOC(=O)[C@]12CCCCC/C=C\1N(Cc1ccc(OC)cc1)C(=O)[C@H]2CC(=O)NCc1ccc(C)o1`, the inhibition is -22.3%.

As for `COc1ccc(C(C#N)=C2C=CC(=NO)c3ccccc32)cc1`, the inhibition is 23.7%.

As for `CCOC(=O)CN(C(=O)COc1nc(C)cc(C)c1C#N)c1ccc(Cl)cc1`, the inhibition is -18%.

Turning to `Cc1cccc(Nc2nc3c(S(=O)(=O)c4ccccc4)nnn3c3ccccc23)c1C`, the inhibition is 6.13%.

`Cc1ccc(-n2c(SCC(=O)Nc3cccc4ccccc34)nnc2-c2ccco2)cc1`: the inhibition was -19.3%.

As for `CCOc1ccc(NC(=O)COC(=O)C2CCC(=O)N2)c([N+](=O)[O-])c1` (stereo not given), the inhibition is -12.2%.

For `CCOC(=O)[C@@]12CN(C(=O)OC(C)(C)C)CC=C1N(Cc1ccc(OC)cc1)C(=O)[C@H]2CC(=O)NCc1ccc(OC)c(OC)c1`, the inhibition was -4.35%.

As to `Cc1nc(=O)c(-c2ccccc2)c(C)n1-c1ccc(Br)cc1`, the inhibition was -29.2%.

Consider `Cc1cc(N2CCN(C(=O)OC(C)(C)C)C[C@H]2C)ccc1N1CCN(Cc2ccccc2)[C@H](C)C1`, for which the inhibition is -2.83%.

As to `O=C(CSc1nc2ccccc2n1Cc1ccccc1)NNC(=S)Nc1ccccc1`, the inhibition is 4.68%.

As for `C=CCn1c(C)cc(C2=NNC(=NCC)SC2)c1C`, the inhibition is 84.4% (active).

For `Cc1ccc(NC(=O)c2cc(C)nn2-c2ccccc2)c(C)c1`, the inhibition is 4.89%.

Take `CN(c1ccc2nc3ccccc3c(=O)n2n1)C1CCCCC1`: the inhibition was 72.1% (active).

For `CCOc1cc(/C=C(/C#N)c2ccc(Cl)cc2)cc(Cl)c1OCC(=O)O`, the inhibition was 56.9% (active).

For the compound `CCOC(=O)C1=C(CC)Nc2ccccc2N=C1N`, the inhibition was 12.5%.

Take `COc1ccc(OC)c(NC(=O)c2cc(-c3cc(F)ccc3OCC3CCCO3)n[nH]2)c1` (stereo not given): the inhibition was 75.3% (active).

As for `O=C(OC12CCCN(C1)/C(=C/c1ccccc1)C2)c1ccco1` (stereo not given), the inhibition was 9.76%.

For the compound `O=C(CN1CCN(c2ccc(O)cc2)CC1)NC1CCCc2ccccc21` (stereo not given), the inhibition is 0.42%.

For `O=C(Nc1ccccc1Cl)/C(Cl)=C(\Cl)S(=O)c1ccccc1` (stereo not given), the inhibition is 85.5% (active).

As for `C=CCn1c(SCC(N)=O)nnc1-c1ccccc1OC`, the inhibition is -9.59%.

For `COC(=O)C1=C(C)N(Cc2cccc(C(F)(F)F)c2)C(=NCc2cccc(C(F)(F)F)c2)NC1c1ccccc1C(F)(F)F` (stereo not given), the inhibition is -30.7%.

Turning to `OCCCNc1nccc(-c2cc(Nc3cccc(Cl)c3)ncn2)n1`, the inhibition is 56.3% (active).

As for `O=C(NC(=S)N1CCN(Cc2ccccc2)CC1)c1ccccc1`, the inhibition is -12.4%.

As for `O=S1(=O)c2c(NCc3ccco3)cccc2Oc2ccccc2CN1Cc1cn(Cc2cccc(C(F)(F)F)c2)nn1`, the inhibition is 4.32%.

As to `CC1=CC(C)(C)Nc2ccc(OC(=O)CN3C(=O)C4CCCCC4C3=O)cc21` (stereo not given), the inhibition is 52.7% (active).

For the compound `Clc1ccc(C(Cn2ccnc2)OCc2ccsc2Cl)c(Cl)c1` (stereo not given), the inhibition is 7.22%.

Take `CC(=O)Nc1ccc(NC(=O)COC(=O)C2CCC(C(C)(C)C)CC2)cc1` (stereo not given): the inhibition was -24.4%.

In the case of `O=C1C=C(c2ccccc2)CCC1`, the inhibition is -5.31%.

As for `O=c1oc2ccccc2cc1-c1cn(-c2ccccc2)c(=S)[nH]1`, the inhibition was 80.4% (active).

In the case of `C#CCNC(=O)C[C@H]1C[C@@]2(C(=O)OC)C(=C[C@H](C(C)C)O[C@@H]2C2CC2)N(Cc2ccco2)C1=O`, the inhibition is 14.7%.

Turning to `c1csc(-c2nnc(SCc3nc4ccccc4[nH]3)o2)c1`, the inhibition is 4.24%.

As to `COCc1[nH]nc2c1C(c1ccccc1)N(c1ccccc1)C2=O` (stereo not given), the inhibition was 13.8%.

A word on the inhibition: it is the relative decrease from the control value, in per cent.
